GPR151 activ: activates the human receptor GPR151 | activation, % at 11.2 µM | PathHunter beta-arrestin GPR151 cells, luminescence | 650,000 compounds, 1% hits | Q8TDV0; in the data active = activation above about 4.9%;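 also: 0% = median of compound wells and 100% = cells with positive control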
TEAD-YAP block: TEAD-YAP interaction inhibition; HEK-TIYL cells, TEAD-Gal4/YAP UAS-luciferase luminescence; inhibition, % at 9.12 µM; 640,000 compounds, 1.4% hits; in the data active = inhibition above about 32%;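 also: 0% = median of test compound wells and 100% = reference inhibitor wells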
FBW7 act: activators of human E3 ligase FBW7. Q969H0. normalized activity (activation), % at 26.1 µM. AlphaScreen FBW7–phospho-cyclin E peptide binding, activator screen. 650,000 compounds, 0.13% hits. AID 1259310; in the data active = normalized activity above about 1.9%;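 also: purified mutant Fbw7 with reduced substrate affinity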
MITF inh: inhibitors of human MITF | inhibition, % at 2.6 µM | AID 1259374 | O75030 | 650,000 compounds, 0.91% hits | AlphaScreen MITF homodimerization, bead proximity signal; in the data active = inhibition above about 50%;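 also: 0% = vehicle wells with protein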
Target sequence (O75030 whole entry, looked up): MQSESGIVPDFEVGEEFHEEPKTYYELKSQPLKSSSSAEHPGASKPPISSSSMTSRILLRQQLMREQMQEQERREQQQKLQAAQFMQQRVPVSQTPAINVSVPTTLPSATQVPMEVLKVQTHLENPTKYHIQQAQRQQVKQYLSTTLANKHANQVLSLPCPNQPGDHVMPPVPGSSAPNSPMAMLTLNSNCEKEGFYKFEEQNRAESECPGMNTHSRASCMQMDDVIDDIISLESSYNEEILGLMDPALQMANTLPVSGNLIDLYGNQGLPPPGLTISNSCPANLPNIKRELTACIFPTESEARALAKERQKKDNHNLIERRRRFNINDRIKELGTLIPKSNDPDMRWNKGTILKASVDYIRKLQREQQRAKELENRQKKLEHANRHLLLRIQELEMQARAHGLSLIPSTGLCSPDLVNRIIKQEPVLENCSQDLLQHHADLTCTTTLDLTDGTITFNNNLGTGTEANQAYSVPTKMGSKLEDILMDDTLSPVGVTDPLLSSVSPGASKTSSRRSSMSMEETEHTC
GPR151 conf act: human GPR151 activation, confirmation screen; shares compounds with GPR151 activ; GPR151 PathHunter beta-arrestin cells, luminescence, 90 min; % of EA-reagent control over plate median; AID 1508609; 6,700 tested, under 10 active; activation, % at 11.2 µM;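 active = mean percent activation across replicates above the confirmation screen cutoff of 4.91%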
GPR119 counter: activates human GPR119 in a GPR151 counter-screen; shares compounds with GPR151 activ; GPR119 PathHunter beta-arrestin cells, luminescence, 90 min; 0 = compound-well median, 100 = enzyme-acceptor control; activation, % at 11.2 µM; 6,700 compounds, 0.3% hits;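 active = mean percent activation in the counterscreen above 29.09%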;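 also: counterscreen on off-target GPR119 to flag nonselective hits from the GPR151 activator screen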
Numbers without * were called inactive; nt = no result shown. This is a sample that favours compounds with a hit; in the whole collection about 3.5% have one here.

SMILES	GPR151 activ	TEAD-YAP block	FBW7 act	MITF inh	GPR151 conf act	GPR119 counter
CCN(CCO)c1ccc(NC2=C(NC(C)=O)C(=O)c3ccccc3C2=O)cc1	5.1*	61*	0	8	0	12
N#Cc1ccc(NC(=O)COC(=O)c2ccccn2)cc1	1	4	-1	9	nt	nt
CC(=O)c1cccc(NC(=O)c2scc3c2CCCC3)c1	0	-34	0	11	nt	nt
CCOC(=O)C1=C(C)N=c2s/c(=C\c3ccc(Br)o3)c(=O)n2C1c1cccs1 (stereo unspecified)	4.9*	6	0	2	-1	0
N#Cc1cccc(C(=O)NC2CCCC2)c1	5.2*	10	0	-3	3	5
O=C(Nc1ccccc1N(C(=O)C1CC1)S(=O)(=O)c1cccs1)C1CC1	5.0*	3	0	3	0	15
CCS(=O)(=O)N1CCN(Cc2ccc(OC)cc2)CC1	0	6	0	38	nt	nt
CCOc1ccccc1CN1CCC(n2nccc2NC(=O)C(C)(C)C)CC1	6.8*	-13	0	13	0	9
Cc1cc(OCC(=O)NCc2cccnc2)ccc1[N+](=O)[O-]	5.2*	-7	0	2	-1	2
COCC(C)NC(=O)c1ccc(OC2CCN(Cc3ccccn3)CC2)cc1 (stereo unspecified)	5.8*	2	0	-3	0	-7
CC1CN(C(=O)CCC(=O)NC2CCCC2)c2ccccc2O1 (stereo unspecified)	5.1*	-6	0	5	0	-2
CC1(C)OC2OC(CO)C3OC(C)(C)OC3C2O1 (stereo unspecified)	0	-1	1	9	nt	nt
Cc1ccc(C)n1-c1ccc(-c2ccnc(-c3ccncc3)n2)cc1	5.4*	4	0	6	0	0
CCCC1=C(C(=O)OCC)C(c2ccccc2[N+](=O)[O-])n2ncnc2N1 (stereo unspecified)	0	4	0	-5	nt	nt
N#CC1=C(N)OC2=C(C(=O)CCC2)C1c1cccc(F)c1 (stereo unspecified)	1	6	0	1	nt	nt
CCOc1ccc2c(c1)c(=O)c(C(=O)c1ccccc1)cn2CC(=O)Nc1ccccc1	6.3*	-5	0	14	0	1
CCOc1ccccc1Nc1nc(-c2c(C)nc3ccccn23)cs1	0	7	0	0	nt	nt
Cc1ccc(N(CC(=O)N2CCOCC2)S(=O)(=O)c2ccccc2)cc1	9.1*	9	0	8	0	-6
COc1cccc(CC2=NOC(C(=O)NCC(C)(C)CO)C2)c1 (stereo unspecified)	0	1	0	0	nt	nt
O=C(O)c1cc(N/N=C/c2cccnc2)ccc1Cl	-5	-23	0	-8	nt	nt
CNC(=O)CSc1nnc(-c2ccco2)n1Cc1ccccc1	0	-10	0	-3	nt	nt
O=C(NCCO)c1cccc(N2C(=O)c3ccccc3C2=O)c1	7.6*	3	0	1	0	3
Nc1cccc2c1C(=O)N(C(=O)c1ccc(N3CCCC3=O)cc1)C2=O	-2	5	0	1	nt	nt
CCOc1ccccc1CN1C(=O)C2C(C(=O)Nc3ccc(C(C)C)cc3)C3C=CC2(O3)C1C(=O)NC1CCCCC1 (stereo unspecified)	1	4	0	0	nt	nt
COc1ccnc(Cn2nc(C)c3cccn3c2=O)c1OC	6.1*	9	0	10	0	-8
COc1ccccc1C(=O)Nc1ccnn1C1CCN(Cc2ccc3nsnc3c2)CC1	5.6*	6	0	5	1	7
Cc1nc2c(C(=O)NCc3ccc(F)cc3)c[nH]n2c(=O)c1Cl	9.6*	-3	0	2	0	5
CCCCN(C)c1nnc(NC(=O)Nc2ccc(CC(=O)OCC)cc2)s1	0	2	0	7	nt	nt
C=CCOc1ccc(/C=C2/C=C(c3ccc(C)cc3)OC2=O)cc1	1	0	0	-3	nt	nt

Source: PubChem
